Experimental data taken from PubChem BioAssay.

Test: Pseudomonas biofilm growth suppression – PAO1 strain, BacTiter-Glo luminescence, LB-PBS, primary screen (AID 1144)
Details: P. aeruginosa PAO1 biofilm, 12 h, higher = more signal; call rule not given here

z-score, inactive:
COCCOC(=O)N1C(=O)[C@@]2(c3cc(C#CCC(C(=O)OC)C(=O)OC)ccc31)[C@H](c1ccccc1OCCO)N1[C@H](c3ccccc3)[C@H](c3ccccc3)OC(=O)[C@H]1[C@@H]2C(=O)N1CCN(c2ncccn2)CC1 -1.09
C=CCC(OC(C)=O)[C@@H]1[C@@H](N(Cc2ccc(-c3ccccc3)cc2)C(=O)c2cccc3ccccc23)c2cc(OCCCO)ccc2N1C(=O)c1ccc(-c2ccccc2)cc1 (some centres undefined) -0.915
O=C(NCCO)C1=C[C@H](Oc2ccccc2I)[C@@H](O)[C@H](N(Cc2ccco2)C(=O)Cc2ccccc2)C1 -0.0382
C#C[C@H](O[Si](C#Cc1ccc(Oc2ccccc2)cc1)(C(C)C)C(C)C)c1ccccc1 -0.0203
CC1CC/C=C\[C@H]2OC34C=CCN(Cc5ccccc5)C(=O)[C@H]3N(CCCO)C(=O)[C@@H]4C2C(=O)O1 (some centres undefined) 0.446
CCOC(=O)C[C@H]1[C@H](OC(=O)c2ccc(C(=O)c3ccccc3)cc2)[C@@H](NC(=O)c2ccccc2)c2cc(OCCCO)ccc2N1C(=O)Cc1ccc(OC)cc1 -0.0343
CC(C)CNC(=O)[C@@]1(Cc2ccccc2I)c2ccccc2C(=O)N(C2CCCCC2)[C@H]1c1ccc(CO)cc1 0.0484
Cc1ccc(S[C@]2(C(=O)NCCCN(C)C)CC(=O)N(Cc3ccccc3C(F)(F)F)[C@@H]2c2ccc(CO)cc2)cc1 1.08
C=CC[C@]1(C(=O)NCCCOC)N=C(c2ccc(OCCCO)cc2)O[C@H]1c1ccccc1CN=[N+]=[N-] 0.162
